Records with an inconclusive call do not appear. Activity calls are given as the source filed them. The call rests on the fitted dose curve; in most records, active means well fitted activation curve with a large enough effect in the repeat runs; inconclusive means weak or mixed curves; inactive means no such curve, though single readings can be large or run the other way.
On the % scale 0 is the no-effect control and ±100 the full control effect; potency means the concentration at half of the fitted maximal effect.

Aryl hydrocarbon receptor (Homo sapiens), sequence (P35869 whole entry, looked up): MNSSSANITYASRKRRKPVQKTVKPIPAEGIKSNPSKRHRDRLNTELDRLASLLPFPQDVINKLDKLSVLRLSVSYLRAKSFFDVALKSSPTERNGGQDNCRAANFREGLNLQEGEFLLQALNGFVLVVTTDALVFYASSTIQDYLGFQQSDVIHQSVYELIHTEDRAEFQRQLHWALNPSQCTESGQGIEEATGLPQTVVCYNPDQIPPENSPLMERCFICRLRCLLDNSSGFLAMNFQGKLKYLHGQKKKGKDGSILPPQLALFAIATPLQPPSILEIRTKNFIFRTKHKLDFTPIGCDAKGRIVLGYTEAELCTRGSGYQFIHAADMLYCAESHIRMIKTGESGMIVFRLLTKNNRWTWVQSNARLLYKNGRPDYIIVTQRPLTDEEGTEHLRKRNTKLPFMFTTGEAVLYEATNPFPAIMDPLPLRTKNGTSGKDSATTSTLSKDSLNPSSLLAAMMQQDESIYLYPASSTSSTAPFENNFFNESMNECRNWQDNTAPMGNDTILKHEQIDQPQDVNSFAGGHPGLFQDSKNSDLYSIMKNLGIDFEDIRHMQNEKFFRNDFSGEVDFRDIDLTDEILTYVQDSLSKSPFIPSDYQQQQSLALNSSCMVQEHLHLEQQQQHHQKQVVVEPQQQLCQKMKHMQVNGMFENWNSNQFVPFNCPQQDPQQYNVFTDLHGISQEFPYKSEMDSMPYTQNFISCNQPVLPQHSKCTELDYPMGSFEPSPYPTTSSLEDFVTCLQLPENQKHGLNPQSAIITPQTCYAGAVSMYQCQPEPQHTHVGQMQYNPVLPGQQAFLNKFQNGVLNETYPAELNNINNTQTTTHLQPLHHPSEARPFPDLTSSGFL

The target in the test is Aryl hydrocarbon receptor (Homo sapiens) (UniProt P35869). The test can be described thus: qHTS assay to identify small molecule that activate the aryl hydrocarbon receptor (AhR) signaling pathway (AID 743085). Further: nearly all actives have a fitted effect of over 15% in size.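 On activation: HG2L7.5c1 human HepG2 liver cells with stably integrated DRE-driven firefly reporter.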 Particulars: HepG2 AhR-luc (HG2L7.5c1), luciferase, 24 h; series mostly up to 70.3 µM; activation: at the top concentration. In outline:
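Luminescence read-out: ONE-Glo reagent, 30 min at room temperature, in HG2L7.5c1 HepG2 reporter cells treated 24 h at 37C. Viability was measured beforehand by CellTiter-Fluor fluorescence after 30 min at 37C.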
Take `C=C[C@]1(C)C[C@@H](OC(=O)CSC(C)(C)CNC(=O)[C@H](N)C(C)C)[C@]2(C)[C@H](C)CC[C@]3(CCC(=O)[C@H]32)[C@@H](C)[C@@H]1O`: the “activation” value is 5% (inactive). Same read-out and setting: next, `CCCCC(=O)OCC(=O)[C@]1(O)Cc2c(O)c3c(c(O)c2[C@@H](O[C@H]2C[C@H](NC(=O)C(F)(F)F)[C@H](O)[C@H](C)O2)C1)C(=O)c1c(OC)cccc1C3=O`: 2.14% (inactive); `CCC(=O)OCC(=O)[C@@]1(OC(=O)CC)[C@H](C)C[C@H]2[C@@H]3CCC4=CC(=O)C=C[C@]4(C)[C@@]3(F)[C@@H](O)C[C@@]21C`: 7.09% (inactive); `O=C(OCCO)c1ccccc1O`: -3.16% (inactive). For `CCCCCCCN(CC)CCCC(O)c1ccc(NS(C)(=O)=O)cc1` (configuration not stated), the “activation” value is -0.0518% (inactive). For the molecule `O=C1CSC2(CCN(CCCN3c4ccccc4Sc4ccc(Cl)cc43)CC2)N1`, the Potency is 13.3 µM (active).

With `N#Cc1ccc2c(c1)N(CCCN1CCC(O)CC1)c1ccccc1S2`, the “activation” value is 6.4% (inactive). On the same count and under the same terms, next, `O=C(CCCN1CCC(C(=O)c2ccc(F)cc2)CC1)c1ccc(F)cc1`: 0.421% (inactive). Regarding `C=C1C(=C/C=C2\CCC[C@]3(C)[C@@H]([C@H](C)CCCC(C)(C)O)CC[C@@H]23)C[C@@H](O)C[C@@H]1O`, the Potency is 10.6 µM (active). In the case of `C/C=C(/CC[C@@H](C)[C@H]1CC[C@H]2C3=CC[C@H]4[C@H](C)[C@@H](O)CC[C@]4(C)[C@H]3CC[C@]12C)C(C)C`, the “activation” value was -1.7% (inactive). Consider `O=C(O)c1c(Cl)c(Cl)c(Cl)c(Cl)c1-c1c2cc(I)c(=O)c(I)c-2oc2c(I)c(O)c(I)cc12`, for which the Potency was 6.68 µM (active). Consider `CCN(CC)CCOc1ccc(-c2nc3cc(Cl)ccc3s2)cc1`, for which the Potency is 8.41 µM (active).

The record behind these values is PubChem BioAssay (Tox21).
